Laboratory results published in PubChem BioAssay (NCATS).
Records with an inconclusive call do not appear. Where a call stands in place of a potency, no number is given. Calls of active or inactive are those of the source. Calls come from the whole dose curve; as a rule, active = well fitted curve in the direction sought with a large enough effect; inconclusive = small, poorly fitted or top-dose-only effect, or another doubt; inactive = no such curve, though single readings can be large; an effect the other way counts as inactive or inconclusive.

Experiments:
[1] = qHTS for Inhibitors of Plasmodium falciparum (DD2) proliferation (AID 504314);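 note: parasite DNA measured by SYBR Green fluorescence after red cell lysis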
In short: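 Quantitative HTS growth inhibition: SYBR Green I binding to parasite DNA after 72 h drug exposure of infected erythrocytes (0.3% parasitemia, 2.5% hematocrit). Signals normalized per plate to inhibitor and vehicle wells.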

[2] = qHTS for Inhibitors of Plasmodium falciparum (7G8) proliferation (AID 504316); note: nearly all actives have a fitted effect of over 65% in size; note: potency is the fitted concentration of half-maximal effect
In short: (§1)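 Erythrocytes infected with P. falciparum line (0.3% parasitemia, 2.5% hematocrit final) incubated with compounds 72 h at 37 °C, 5% CO2; SYBR Green lysis buffer added, fluorescence read next day. Normalized to 0.29 uM artemisinin and DMSO.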

[3] = qHTS for Inhibitors of Plasmodium falciparum (HB3) proliferation (AID 504318); note: nearly all actives have a fitted effect of over 60% in size; note: potency is the fitted concentration of half-maximal effect
In short: as §1

[4] = qHTS for Inhibitors of Plasmodium falciparum (GB4) proliferation (AID 504315); note: nearly all actives have a fitted effect of over 50% in size; note: potency is the fitted concentration of half-maximal effect
In short: as §1

[5] = qHTS for Inhibitors of Plasmodium falciparum (CP250) proliferation (AID 504320); note: potency is the fitted concentration of half-maximal effect
In short: as §1

SMILES | Potency [1] | Potency [2] | Potency [3] | Potency [4] | Potency [5]
Cc1ccc(S(=O)(=O)N2CCc3nc(-c4ccccc4)c4c(c3C2)CO[C@@H](C)C4)cc1 | inactive | inactive | inactive | – | –
CCCCCCCc1cc2ccccc2c2c(C(=O)OC)c(-c3ccccc3)c(C(=O)OC)n12 | – | inactive | inactive | inactive | inactive
C#CCCOC(=O)N1C2=NC(C(=O)OC)=C(C(=O)OC)[C@@H]3N(C)c4ccc(OC)cc4[C@]23C[C@H]1C(=O)OC | inactive | – | – | – | inactive
COC(=O)[C@H]1[C@@H](C)N(CCc2cc(OC)c(OC)c(OC)c2)C(=O)N[C@H]1c1ccccc1 | inactive | – | inactive | – | inactive
COC(=O)N1C2CC(=O)O[C@@H]3c4cc5c(cc4[C@]1(C)[C@@]3(Br)c1ccccc12)OCO5 | – | 1690 nM (active) | 1900 nM (active) | 1510 nM (active) | 1200 nM (active)
COC(=O)C1=C(C(=O)OC)[C@@H]2Nc3ccccc3[C@@]23C[C@@H](C(=O)OC)N(S(=O)(=O)c2ccc(OC)cc2)C3=N1 | inactive | – | – | – | inactive
CCCCS(=O)(=O)N1CCc2nc(-c3ccc(OC)cc3C)c3c(c2C1)CO[C@@H](c1ccccc1)C3 | inactive | – | – | – | inactive
COC(=O)C1=C(C(=O)OC)[C@@H]2N(Cc3ccccc3)c3ccccc3[C@@]23C[C@@H](C(=O)OC)N(S(=O)(=O)c2ccc(C(F)(F)F)cc2)C3=N1 | – | 478 nM (active) | 478 nM (active) | 536 nM (active) | 536 nM (active)
CCOC(=O)CN1C(=O)N(CC)C(C)=C(C(=O)OC)[C@@H]1c1ccccc1 | – | inactive | inactive | inactive | inactive
C=CC1=C2C=C(C3CC3)N(C3CC3)C=C2C(=O)C(C)(OC(=O)c2ccco2)C1=O (centres undefined) | – | inactive | inactive | inactive | inactive
COC(=O)CCC(=O)OC1(C)C(=O)C=C2C=C(C3CC3)N(C(CO)CO)C=C2C1=O (centres undefined) | – | inactive | inactive | inactive | inactive
COC(=O)CCC(=O)OC1(C)C(=O)C2=CN(c3ccc(OC)cc3)C(c3ccc(OC)cc3)=CC2=C(Br)C1=O (centres undefined) | inactive | – | inactive | – | inactive
COC(=O)C(C(=O)OC)[C@@H]1c2ccccc2[C@H]2C(=C[C@@H](C)[C@H]3C(=O)N(c4ccccc4)C(=O)[C@H]32)N1C(=O)OC | – | inactive | inactive | inactive | inactive
CCCCCCCC1=Cc2ccccc2C(C(C(C)=O)C(=O)OC)N1C(=O)OC (centres undefined) | inactive | – | – | – | inactive
COC(=O)C1=C(C(=O)OC)[C@@H]2N(Cc3ccccc3)c3ccccc3[C@@]23C[C@@H](C(=O)OC)N(C(=O)CC(C)C)C3=N1 | inactive | – | – | – | inactive
C=CCN1C=C2C(=O)C(C)(OC(=O)c3cccs3)C(=O)C=C2C=C1CCCC(=O)OC (centres undefined) | – | inactive | inactive | inactive | inactive
CCN1C(=O)N[C@@H](c2cccc(C(F)(F)F)c2)C(C(=O)OC)=C1C | – | inactive | inactive | inactive | inactive
CCOC(=O)CN1C(=O)N[C@@H](c2cccc(C(F)(F)F)c2)C(C(=O)OC)=C1C | – | inactive | inactive | inactive | inactive
C=CCNC(=O)N1C2=NC(C(=O)OC)=C(C(=O)OC)[C@@H]3N(Cc4ccccc4)c4ccccc4[C@]23C[C@H]1C(=O)OC | – | 1510 nM (active) | 3160 nM (active) | 1900 nM (active) | –
COc1cccc(CC(=O)N2CCc3nc(-c4ccc(OC)cc4C)c4c(c3C2)CO[C@@H](c2ccccc2)C4)c1 | inactive | – | – | – | inactive
c1ccc(-c2nc(-c3cccc4ccccc34)c(Nc3ccc4ccccc4c3)o2)cc1 | – | 1510 nM (active) | – | 1510 nM (active) | –
COC(=O)C1=C(C(=O)OC)[C@@H]2N(Cc3ccccc3)c3ccccc3[C@@]23C[C@@H](C(=O)OC)N(C(=O)c2ccc(Br)cc2)C3=N1 | inactive | – | – | – | inactive
COC(=O)C1=C(C(=O)OC)[C@@H]2Nc3ccccc3[C@@]23C[C@@H](C(=O)OC)N(S(=O)(=O)c2ccc(C(F)(F)F)cc2)C3=N1 | inactive | – | – | – | inactive
COC(=O)C1=C(C(=O)OC)[C@@H]2N(Cc3ccccc3)c3ccccc3[C@@]23C[C@@H](C(=O)OC)N(S(=O)(=O)c2ccc(C#N)cc2)C3=N1 | – | 1900 nM (active) | – | 2130 nM (active) | –
CC#CCN1c2ccccc2[C@]23C[C@@H](C(=O)OC)N(S(=O)(=O)c4ccc([N+](=O)[O-])cc4)C2=NC(C(=O)OC)=C(C(=O)OC)[C@H]13 | inactive | – | – | – | inactive
